High-throughput results deposited in PubChem by several laboratories.
Shown are actives, neighbours in structure and some others; about 2% of the full set was active somewhere.
FAS-TE inh: FAS thioesterase domain inhibitors, primary screen, biochemical, fluorescence intensity, uHTS | Fatty acid synthase (Homo sapiens), P49327 | recombinant FAS-TE, OMFH fluorogenic substrate, fluorescence endpoint | inhibition, % at 15 µM | 0.67% of 360,000 active;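 active = compounds whose normalised, plate-corrected inhibition of enzyme fluorescence in the single-dose primary screen is 50% or more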;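 note: 0% = DMSO with enzyme and 100% = substrate without enzyme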
ADAM10 inh: human ADAM10 inhibitors, primary screen, biochemical, QFRET, HTS; 0.62% of 370,000 active; Disintegrin and metalloproteinase domain-containing protein 10 (Homo sapiens), O14672; recombinant ADAM10, EDANS/DABCYL FRET peptide cleavage, 3 h; inhibition, % at 7 µM;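 active = inhibition above a per-campaign cutoff equal to the mean of compounds falling between control-based bounds plus 3 SD, cut at about 20% in these data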;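 note: 0% = DMSO wells while the 100% control is not disclosed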
GC-B act: human GC-B receptor activators, primary screen, HEK293 GC-B cells, cGMP TR-FRET, EC30 CNP; activation, % at 10 µM; 0% at EC30 CNP, 100% saturating CNP; Atrial natriuretic peptide receptor 2 (Homo sapiens), P20594; 0.11% of 370,000 active;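 active = activation at 10 µM reaching about 35% in either raw or pattern-adjusted values, limit read from the data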
Target sequence (P20594 whole entry, looked up): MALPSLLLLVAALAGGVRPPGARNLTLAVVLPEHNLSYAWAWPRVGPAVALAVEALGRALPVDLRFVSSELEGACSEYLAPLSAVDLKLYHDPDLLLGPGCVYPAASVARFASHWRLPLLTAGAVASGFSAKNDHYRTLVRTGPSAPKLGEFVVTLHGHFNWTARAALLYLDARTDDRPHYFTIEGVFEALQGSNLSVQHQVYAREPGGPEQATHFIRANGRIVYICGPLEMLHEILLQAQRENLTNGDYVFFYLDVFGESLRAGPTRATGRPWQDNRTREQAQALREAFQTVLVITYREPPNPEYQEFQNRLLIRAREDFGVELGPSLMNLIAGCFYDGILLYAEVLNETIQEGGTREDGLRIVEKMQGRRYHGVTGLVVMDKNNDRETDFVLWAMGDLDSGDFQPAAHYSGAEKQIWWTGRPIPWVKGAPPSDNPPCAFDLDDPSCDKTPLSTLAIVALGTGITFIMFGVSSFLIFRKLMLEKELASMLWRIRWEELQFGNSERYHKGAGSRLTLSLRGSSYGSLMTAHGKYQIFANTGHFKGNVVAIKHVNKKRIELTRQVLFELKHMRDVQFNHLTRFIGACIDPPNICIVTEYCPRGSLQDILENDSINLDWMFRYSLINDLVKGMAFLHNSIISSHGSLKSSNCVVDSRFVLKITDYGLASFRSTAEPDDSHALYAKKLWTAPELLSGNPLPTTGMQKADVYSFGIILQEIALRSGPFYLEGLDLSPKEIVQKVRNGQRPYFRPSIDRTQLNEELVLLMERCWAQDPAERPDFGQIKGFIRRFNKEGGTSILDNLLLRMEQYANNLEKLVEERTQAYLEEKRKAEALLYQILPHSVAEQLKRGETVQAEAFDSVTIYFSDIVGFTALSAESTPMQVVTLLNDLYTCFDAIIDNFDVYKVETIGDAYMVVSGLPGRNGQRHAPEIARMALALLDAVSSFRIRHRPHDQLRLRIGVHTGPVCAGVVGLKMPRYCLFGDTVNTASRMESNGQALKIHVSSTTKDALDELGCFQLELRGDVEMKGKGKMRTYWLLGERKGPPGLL
GC-A act: GC-A stimulated cGMP production enhancers – HEK293 GC-A cells, cGMP TR-FRET, EC30 ANP, primary screen; activation, % at 10 µM; 0.14% of 370,000 active; 0% at EC30 ANP, 100% saturating ANP; Atrial natriuretic peptide receptor 1 (Homo sapiens), P16066; AID 1671463, 2021; in the data active = activation above about 40%
ADAM17 inh: ADAM17 inhibitors, primary screen, biochemical, QFRET; Disintegrin and metalloproteinase domain-containing protein 17 (Homo sapiens), P78536; recombinant ADAM17, EDANS/DABCYL FRET peptide cleavage; inhibition, % at 6.95 µM; 0.83% of 370,000 active; AID 720648, 2013;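 active = inhibition above the mean of compounds lying between control limits plus 3 SD, set per campaign, cut at about 8.5% in these data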;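 note: 0% = DMSO-only wells as the low control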
FAS-TE inh conf: FAS thioesterase domain inhibitors, confirmation, biochemical, fluorescence intensity, single concentration | shares compounds with FAS-TE inh | recombinant FAS-TE, OMFH fluorogenic substrate | inhibition, % at 15 µM | 45% of 2,300 active | AID 624325, 2012;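 active = compounds inhibiting the enzyme by at least 50% at 15 µM in any one of the replicates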;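 note: 0% = enzyme with DMSO only and 100% = wells lacking enzyme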
ADAM10 confirm: human ADAM10 inhibitors, confirmation, biochemical, QFRET, triplicate | shares compounds with ADAM10 inh | ADAM10 QFRET peptide cleavage, EDANS fluorescence | inhibition, % at 6.95 µM | 1% of 2,100 active;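 active = inhibition above about 20% chosen separately for each screening run, limit read from the data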;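 note: 0% = DMSO wells and 100% = marimastat wells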
ADAM17 ctr: ADAM17 inhibitors, counter-screen for ADAM10 exosite inhibitor project, biochemical, QFRET, high throughput; shares compounds with ADAM10 inh; ADAM17 QFRET peptide cleavage, EDANS fluorescence; inhibition, % at 6.95 µM; 0.5% of 2,100 active;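 active = mean triplicate inhibition above the solvent-only control wells' mean plus 3 SD, cut at about 12% in these data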;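 note: 0% = DMSO wells and 100% = marimastat wells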
* hit, by the source's call; nt = not tested or not shown.

SMILES	FAS-TE inh	ADAM10 inh	GC-B act	GC-A act	ADAM17 inh	FAS-TE inh conf	ADAM10 confirm	ADAM17 ctr
Cc1ccc(C2C(/C=C3/SC(=S)NC3=O)=C(c3cccs3)Oc3ccccc32)cc1 (centres undefined)	63.9*	20.0*	25.2	-15.9	5.1	21.6	14.3	1.8
CCc1ccc(NSc2ccccc2[N+](=O)[O-])cc1	51.2*	20.3*	1.7	8.2	8.1	0.1	6.0	2.1
CC(C)N1CCC1(C)C(=O)Nc1cccc2ccccc12 (centres undefined)	-1.9	-29.0	-1.9	-2.6	-4.1	nt	nt	nt
COCCCNC(=O)c1ccc(Cn2c(=O)c3ccccc3n(Cc3ccc(Br)cc3)c2=O)cc1	nt	1.6	10.8	-3.6	-2.8	nt	nt	nt
CC(=O)N1CCN(C(=O)C2CCCN(C(=O)c3ccc4c(c3)NC(=O)CS4)C2)CC1 (centres undefined)	nt	-4.6	-1.1	1.9	0.3	nt	nt	nt
COc1cccc(NC(=O)CN2C(=O)CSc3ccc(S(=O)(=O)N4CCC(C)CC4)cc32)c1	65.1*	20.6*	-2.7	-1.9	3.3	72.2*	2.6	1.3
COc1ccc(Cl)cc1NC(=O)CN(C)C(=O)c1sc2ccccc2c1Cl	51.4*	23.5*	-6.8	-7.5	6.6	34.8	9.0	2.7
COc1ccc([C@@H]2[C@@H]3C(=O)N(C(C)(C)C)C(=O)[C@@H]3[C@]3(Cc4ccc(Cl)cc4)C(=O)N(c4ccc(OC)cc4)C(=O)N23)cc1	92.4*	20.8*	-1.6	-3.2	7.0	28.5	4.9	1.1
O=C(Nc1ccc(Cc2ccncc2)cc1)c1cc([N+](=O)[O-])ccc1N1CCOCC1	81.5*	8.7	-5.7	-4.2	-1.8	88.0*	nt	nt
CC(C)=CCC/C(C)=C/CN1C(=O)N(c2ccc(F)cc2)[C@H]2C[C@@H](c3ccccc3)[C@@H](C)[C@@H](C(=O)N3CCOCC3)C[C@H]21	nt	-5.1	12.9	-12.5	-0.3	nt	nt	nt
COc1ccc2c(c1)OC[C@H]1[C@H]2N2C(=O)CN(Cc3ccc(C)cc3)C(=O)[C@@]2(C)[C@H]1c1ccccc1	62.2*	20.1*	-0.6	-2.5	2.1	35.0	6.2	1.6
CCc1ccc([C@H]2[C@@H]3C(=O)C[C@@H]4C(=O)N(C5CCCCC5)C(=O)[C@@H]4[C@@H]3CN2S(=O)(=O)c2ccc(C)cc2)cc1	72.5*	20.1*	-2.6	0.5	8.1	19.1	4.5	1.4
Cc1nc(Nc2ccc(S(N)(=O)=O)cc2)sc1-c1ccccc1	11.5	-47.9	2.5	-12.0	-25.4	nt	nt	nt
CCC(C)Sc1ccc([C@@H]2[C@@H]3C(=O)N(C)C(=O)[C@@H]3[C@]3(C(=O)OC)CCCCN23)cc1OC (some centres undefined)	4.7	4.6	3.5	-0.4	3.4	nt	nt	nt
COc1ccc(-c2nn(-c3ccccc3)cc2/C=N/O)cc1OC	-9.3	9.9	0.6	5.6	2.2	nt	nt	nt
CCc1ccc([C@H]2[C@@H]3C(=O)C[C@@H]4C(=O)N(Cc5ccccc5)C(=O)[C@@H]4[C@@H]3CN2S(=O)(=O)c2ccc(C)cc2)cc1	59.2*	23.1*	1.5	-2.0	3.9	12.4	6.4	2.5
C=CCN1C(=O)[C@H](CC(=O)NCCC(C)C)[C@@]2(C(=O)OCC)CCCC=C12	nt	-6.5	13.0	4.2	-2.6	nt	nt	nt
